# Measurements published in PubChem BioAssay (EPA / NIEHS).
# Records with an inconclusive call do not appear. Activity calls are given as the source filed them. The calls were made as follows, unless noted: active = hit-call score of the fitted dose curve at least 0.9, where 1 is the maximum; inactive = score below 0.9.
# Tests used:
# [1] = CCTE_Shafer_MEA_dev_burst_rate: CCTE's Neural Network Formation Assay for Burst Rate, Shafer Lab (AID 2284042);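 as to AC50: potency for loss of burst rate below DMSO control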
# Procedure, shortened: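 Developmental network assay measuring how 12-day exposure of rat cortical neuron cultures alters bursting on extracellular MEA recordings. Values are AUC of well-mean burst rate across four recording days, relative to DMSO vehicle.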
# [2] = CCTE_Shafer_MEA_dev_bursting_electrodes_number: CCTE's Neural Network Formation Assay for Number of Bursting Electrodes, Shafer Lab (AID 2284043; active = hit-call score of the fitted dose curve at least 0.9, where 1 is the maximum;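 as to AC50: potency is for loss of bursting electrodes relative to DMSO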)
# Procedure, shortened: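 Rat cortical primary neurons, 48-well MEA, 16 electrodes/well; dosing DIV 0–12, re-dosed with full media change DIV 5, 9. Recordings DIV 5/7/9/12, AxIS adaptive spike detector; bursting electrode = ≥1 burst/2 min. AUC across days; loss of signal vs DMSO.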
# [3] = CCTE_Shafer_MEA_dev_per_burst_interspike_interval: CCTE's Neural Network Formation Assay for Burst Interspike Interval, Shafer Lab (AID 2284044);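 also: mean spike spacing inside bursts as AUC over recordings on days 5 7 9 12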;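 as to AC50: potency for a decrease of within-burst interspike interval below DMSO level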
# Procedure, shortened: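 Developmental network-formation MEA in primary rat cortical cultures with exposure spanning days 0–12. Within-burst ISI is averaged per well and integrated across recording days by area under the curve, with DMSO as negative control baseline.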
# [4] = CCTE_Shafer_MEA_dev_burst_duration_mean: CCTE's Neural Network Formation Assay for Mean Burst Duration, Shafer Lab (AID 2284045);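 as to AC50: curve fitted for loss meaning shorter burst duration than DMSO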
# Procedure, shortened: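 Rat cortical cultures, 1.5 x 10^5 cells/well with laminin drop; continuous dosing days 0–12, media plus treatment refreshed DIV 5, 9. AxIS adaptive spike detection; mean single-electrode burst duration, AUC over four recordings, negative direction vs DMSO.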
# [5] = CCTE_Shafer_MEA_dev_interburst_interval_mean: CCTE's Neural Network Formation Assay for Mean Interburst Interval, Shafer Lab (AID 2284046);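 also: well-mean interburst interval of bursting electrodes as AUC over four recording days; curve fitted for decrease in interburst interval relative to DMSO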
# Procedure, shortened: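 Network formation assay in primary rat cortical cultures, exposed from DIV 0 to 12. Mean interburst interval per well, integrated as AUC over four recordings.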
# [6] = CCTE_Shafer_MEA_dev_inter_network_spike_interval_mean: CCTE's Neural Network Formation Assay for Mean Inter-network Spike Interval, Shafer Lab (AID 2284047);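 as to AC50: potency for a decrease in mean inter-network spike interval below DMSO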
# Procedure, shortened: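 Compound was given at plating to primary rat cortical neurons and renewed with full medium changes on DIV 5 and 9. Extracellular activity was recorded on days 5, 7, 9, 12; AUC values were fitted for loss relative to DMSO control.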
# [7] = CCTE_Shafer_MEA_dev_network_spike_number: CCTE's Neural Network Formation Assay for Number of Network Spikes, Shafer Lab (AID 2284048);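 also: synchronized bursts across electrodes counted on days 5 7 9 12 and integrated as AUC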;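 as to AC50: fit as a loss of signal meaning fewer network spikes than DMSO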
# Procedure, shortened: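 Rat cortical primary cultures on 48-well MEA (16 electrodes/well); continuous exposure DIV 0–12, full medium and treatment exchange DIV 5, 9. Readout: network spike count, AxIS adaptive detection, recordings DIV 5/7/9/12 collapsed to AUC; loss-of-signal fit, DMSO baseline.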
# [8] = CCTE_Shafer_MEA_dev_network_spike_peak: CCTE's Neural Network Formation Assay for Mean Number of Electrodes in Network Spike, Shafer Lab (AID 2284049);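 as to AC50: fitted for loss of signal meaning fewer electrodes in network spikes than DMSO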
# Procedure, shortened: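 Network-spike peak electrode count from recordings on days 5, 7, 9 and 12 was combined as trapezoidal area under the curve. Rat cortical cultures were treated continuously from plating, with compound renewed at each feed (DIV 5, 9); fits versus DMSO.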
# [9] = CCTE_Shafer_MEA_dev_active_electrodes_number: CCTE's Neural Network Formation Assay for Number of Active Electrodes, Shafer Lab (AID 2284040; active = hit-call score of the fitted dose curve at least 0.9, where 1 is the maximum;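 as to AC50: potency for loss of active electrodes versus DMSO so lower counts are hits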)
# Procedure, shortened: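 Counts electrodes per well firing at least 5 spikes/min, recorded on days 5, 7, 9 and 12 in rat cortical cultures dosed continuously from plating (treatment refreshed DIV 5, 9). Value is the area under the curve over recordings, fitted downward relative to DMSO.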
# [10] = target: Estrogen receptor (Homo sapiens) (UniProt P03372); assay: CCTE_Deisenroth_AIME_384WELL_LUC_Shift: CCTE's 384-well Estrogen Receptor Transactivation Assay with AIME metabolic competence data shift (ERTA luciferase; difference in metabolism positive and negative), Deisenroth Lab (AID 2284041);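 also: shift is response with S9 minus without S9 so positive means metabolism raised ER signal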
# Estrogen receptor (Homo sapiens), sequence (P03372 whole entry, looked up): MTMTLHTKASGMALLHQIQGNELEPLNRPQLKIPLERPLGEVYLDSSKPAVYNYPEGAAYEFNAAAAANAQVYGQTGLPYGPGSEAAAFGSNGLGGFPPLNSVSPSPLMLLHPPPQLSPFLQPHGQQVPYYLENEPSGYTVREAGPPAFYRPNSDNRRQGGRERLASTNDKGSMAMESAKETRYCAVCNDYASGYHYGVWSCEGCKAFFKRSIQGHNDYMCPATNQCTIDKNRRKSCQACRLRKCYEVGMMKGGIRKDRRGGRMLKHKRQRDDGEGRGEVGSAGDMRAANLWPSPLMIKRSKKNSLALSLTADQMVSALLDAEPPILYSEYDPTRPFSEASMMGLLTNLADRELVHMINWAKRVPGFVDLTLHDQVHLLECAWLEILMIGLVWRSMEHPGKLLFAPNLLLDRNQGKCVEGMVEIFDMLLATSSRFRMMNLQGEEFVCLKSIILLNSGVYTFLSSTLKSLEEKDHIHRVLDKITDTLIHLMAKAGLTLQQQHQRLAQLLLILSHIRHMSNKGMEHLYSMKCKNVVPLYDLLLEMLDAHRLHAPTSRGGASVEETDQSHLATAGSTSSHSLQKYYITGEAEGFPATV
# Procedure, shortened: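 Chemicals (0.002–200 uM, 10 points) pre-incubated 2 h with alginate-encapsulated induced male Sprague Dawley rat liver S9 or S9-free, then medium applied 24 h to VM7Luc4E2 cells; luciferase. Endpoint is per-concentration difference, S9-positive minus negative.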
smiles,measurement,setting,value
CC(C)COC(=O)c1ccccc1C(=O)OCC(C)C,outcome,[1],inactive
same,AC50,[2],13.8 µM (active)
same,AC50,[3],23.2 µM (active)
same,outcome,[4],inactive
same,AC50,[5],12.8 µM (active)
same,outcome,[6],inactive
same,outcome,[7],inactive
same,AC50,[8],15.9 µM (active)
CCC[CH2][Sn]([Cl])([CH2]CCC)[CH2]CCC,AC50,[9],0.0428 µM (active)
same,AC50,[1],0.043 µM (active)
same,AC50,[2],0.0406 µM (active)
same,AC50,[3],0.0392 µM (active)
same,AC50,[4],30.2 nM (active)
same,AC50,[5],0.0762 µM (active)
same,AC50,[6],76.9 nM (active)
same,AC50,[7],56.5 nM (active)
same,AC50,[8],0.0754 µM (active)
CCCCCOC(=O)c1ccccc1C(=O)OCCCCC,outcome,[10],inactive
ClC1=C(Cl)[C@]2(Cl)[C@H]3[C@H]([C@@H]4C=C[C@H]3C4)[C@@]1(Cl)C2(Cl)Cl,AC50,[9],5.34 µM (active)
same,AC50,[1],5.95 µM (active)
same,AC50,[2],7.53 µM (active)
same,AC50,[3],6.26 µM (active)
same,AC50,[4],3950 nM (active)
same,AC50,[5],7.62 µM (active)
same,outcome,[6],inactive
same,AC50,[7],7560 nM (active)
same,AC50,[8],5.55 µM (active)
CCOc1cccc(C2(N3CCN(c4ccccc4)CC3)CCC(C)CC2)c1 (configuration not stated),outcome,[10],inactive
Clc1ccc(C(c2ccc(Cl)cc2)C(Cl)Cl)cc1,AC50,[9],4.66 µM (active)
same,AC50,[1],8.68 µM (active)
same,AC50,[2],6.19 µM (active)
same,AC50,[3],8.24 µM (active)
same,outcome,[4],inactive
same,AC50,[5],8.61 µM (active)
same,outcome,[6],inactive
same,AC50,[7],1980 nM (active)
same,AC50,[8],4.03 µM (active)
C1=Cc2cccc3cccc1c23,outcome,[9],inactive
same,outcome,[1],inactive
same,outcome,[2],inactive
same,outcome,[3],inactive
same,outcome,[4],inactive
same,outcome,[5],inactive
same,outcome,[6],inactive
same,outcome,[7],inactive
same,outcome,[8],inactive
COC(=O)Nc1nc2ccccc2[nH]1,AC50,[9],15.3 µM (active)
same,outcome,[1],inactive
same,AC50,[2],12.5 µM (active)
same,outcome,[3],inactive
same,outcome,[4],inactive
same,outcome,[5],inactive
same,outcome,[6],inactive
same,outcome,[7],inactive
same,AC50,[8],12.5 µM (active)
Nc1cc(Cl)cc(C(=O)O)c1Cl,outcome,[9],inactive
same,outcome,[1],inactive
same,outcome,[2],inactive
same,outcome,[3],inactive
same,outcome,[4],inactive
same,outcome,[5],inactive
same,outcome,[6],inactive
same,outcome,[7],inactive
same,outcome,[8],inactive
ClC1=C(Cl)C2(Cl)C3C(Cl)C=CC3C1(Cl)C2(Cl)Cl (configuration not stated),AC50,[9],4.27 µM (active)
same,AC50,[1],2.74 µM (active)
same,AC50,[2],2.35 µM (active)
same,outcome,[3],inactive
same,outcome,[4],inactive
same,AC50,[5],2.32 µM (active)
same,outcome,[6],inactive
same,outcome,[7],inactive
same,AC50,[8],4.19 µM (active)
O=P(OCCCl)(OCCCl)OCCCl,outcome,[9],inactive
same,outcome,[1],inactive
same,outcome,[2],inactive
same,outcome,[3],inactive
same,outcome,[4],inactive
same,outcome,[5],inactive
same,outcome,[6],inactive
same,outcome,[7],inactive
same,outcome,[8],inactive
[Cl-].[Cl-].[Hg+2],AC50,[9],0.543 µM (active)
same,AC50,[1],0.923 µM (active)
same,AC50,[2],0.539 µM (active)
same,AC50,[3],0.869 µM (active)
same,AC50,[4],881 nM (active)
same,AC50,[5],0.318 µM (active)
same,outcome,[6],inactive
same,AC50,[7],444 nM (active)
same,AC50,[8],0.641 µM (active)
C[N+](C)(C)CC1CO1 (configuration not stated),outcome,[10],inactive
